This is an account of results in PubChem BioAssay (NCI).

This is part of a sample that, as a whole, favours compounds with a hit. Of some 83,000 tested, about 20% had one in any assay.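 Results are percent growth after 48 hours of single-concentration exposure. 100 means growth as in untreated cells, lower positive values show inhibition; negative values down to -100 show cell death.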 Active and inactive are the calls of the source. How the source made its calls: active means growth percent below 10; inactive means the rest.

Some test systems named below: DU-145 prostate; K-562 leukemia; MALME-3M melanoma; MDA-MB-231 breast; RXF 393 renal; SF-268 CNS; SF-539 CNS; UACC-257 melanoma; M14 melanoma; HCT-15 colon; HT29 colon; SNB-19 CNS; U251 CNS; PC-3 prostate; SK-MEL-5 melanoma; UACC-62 melanoma; LOX IMVI melanoma; SK-MEL-28 melanoma; SNB-75 CNS.
Assay in all cases: NCI-60 one-dose screen, 48 h (100 = growth as untreated, 0 = no growth, -100 = all killed)
What all share (details): 10 µM unless noted

Take `C/C(=C\C(=N\N=C(N)N)c1ccc(Cl)cc1)c1ccc(Cl)cc1`: the growth in the assay on DU-145 prostate is -91.4% (active); in the assay with K-562 leukemia, -51.7% (active); in the assay on MALME-3M melanoma it was -64.6% (active); with MDA-MB-231 breast, -73.1% (active); in the assay on RXF 393 renal it was -95.8% (active); in the assay on SF-268 CNS, -89.2% (active). The growth in the assay on SF-539 CNS was -73.7% (active); in the assay with UACC-257 melanoma, -72.5% (active); in the assay on M14 melanoma, -79.7% (active); with HCT-15 colon, -69.5% (active); with HT29 colon, -70.1% (active); with SNB-19 CNS, -79.8% (active). The growth in the assay on U251 CNS is -93% (active); with PC-3 prostate, -80% (active); in the assay on SK-MEL-5 melanoma it was -98.7% (active); with UACC-62 melanoma, -87.3% (active); with LOX IMVI melanoma, -59.1% (active); in the assay on SK-MEL-28 melanoma, -81% (active).

Consider `C#CC[C@@H]1C[C@]2(C)[C@H]3CC[C@@H]4[C@H]5C(C(=C)C)CC[C@]5(C(=O)NCCCCN)CC[C@@]4(C)[C@]3(C)CC[C@H]2C(C)(C)[C@H]1OC(C)=O` (some centres not stated), for which the growth in the assay with DU-145 prostate is -77.8% (active); with K-562 leukemia it was -9.82% (active); in the assay on MALME-3M melanoma it was 46.6% (inactive); in the assay with MDA-MB-231 breast, -81.2% (active); with RXF 393 renal, -89.2% (active); in the assay on SF-268 CNS, 91.6% (inactive). Moreover, the growth was -82.9% (active) in the assay on SF-539 CNS; 85.9% (inactive) with UACC-257 melanoma; -58.5% (active) in the assay with M14 melanoma; -66.1% (active) in the assay with HCT-15 colon; -61.3% (active) in the assay with HT29 colon; -56.7% (active) in the assay on SNB-19 CNS. The growth is -86.6% (active) with U251 CNS; 6.29% (active) in the assay with PC-3 prostate; 89.9% (inactive) in the assay on SK-MEL-5 melanoma; -36.1% (active) in the assay on UACC-62 melanoma; -83.4% (active) with LOX IMVI melanoma; 67.9% (inactive) in the assay with SK-MEL-28 melanoma.

Take `CN1CCN(Cc2ccc(NC(=O)c3cncc(C#Cc4ncc5cnccn45)c3)cc2C(F)(F)F)CC1`: the growth was 46.8% (inactive) with DU-145 prostate; 8.73% (active) in the assay with K-562 leukemia; 14.7% (inactive) in the assay on MALME-3M melanoma; 25.6% (inactive) in the assay on MDA-MB-231 breast; 51.1% (inactive) in the assay with RXF 393 renal; 56.4% (inactive) in the assay on SF-268 CNS. The growth in the assay with SF-539 CNS is 37.8% (inactive); in the assay with UACC-257 melanoma, 55.3% (inactive); in the assay with HCT-15 colon, 56.7% (inactive); with HT29 colon it was 27.4% (inactive); with SNB-75 CNS it was 38.1% (inactive); with SNB-19 CNS it was 94.5% (inactive). Also, the growth in the assay with U251 CNS was 64.2% (inactive); with PC-3 prostate, 54.9% (inactive); in the assay with UACC-62 melanoma, 57.3% (inactive); with LOX IMVI melanoma, 26.5% (inactive); in the assay on SK-MEL-28 melanoma, 38.1% (inactive).

Turning to `COc1ccc(NC(=O)C2c3ccccc3C(=O)N(CC(C)C)C2c2cccs2)cc1` (configuration not stated), the growth in the assay with DU-145 prostate is 98.9% (inactive); in the assay with K-562 leukemia it was 88.8% (inactive); in the assay with MALME-3M melanoma, 113% (inactive); in the assay on MDA-MB-231 breast, 92.1% (inactive); with RXF 393 renal, 79.2% (inactive); with SF-268 CNS, 95.1% (inactive). For the same compound, the growth with SF-539 CNS was 98.9% (inactive); in the assay on UACC-257 melanoma it was 97.2% (inactive); with M14 melanoma, 106% (inactive); with HCT-15 colon it was 98.9% (inactive); in the assay on HT29 colon, 101% (inactive); with SNB-19 CNS, 111% (inactive). Further, the growth is 96% (inactive) in the assay on U251 CNS; 95.1% (inactive) in the assay with PC-3 prostate; 89.1% (inactive) with SK-MEL-5 melanoma; 89.5% (inactive) with UACC-62 melanoma; 86.3% (inactive) with LOX IMVI melanoma; 105% (inactive) in the assay with SK-MEL-28 melanoma.

Turning to `COc1ccc(Sc2[nH]c(C=O)c3ccccc23)cc1`, the growth in the assay on DU-145 prostate is 74.6% (inactive); with K-562 leukemia, -0.59% (active); in the assay on MALME-3M melanoma it was 91.8% (inactive); in the assay on MDA-MB-231 breast it was 49.3% (inactive); in the assay with RXF 393 renal it was 6.64% (active); in the assay with SF-268 CNS, 78% (inactive). Moreover, the growth is 64.9% (inactive) in the assay with SF-539 CNS; 91.4% (inactive) with UACC-257 melanoma; 63.1% (inactive) with HCT-15 colon; 19.4% (inactive) in the assay with HT29 colon; 6.71% (active) in the assay with SNB-75 CNS; 77.6% (inactive) in the assay with SNB-19 CNS. Moreover, the growth in the assay with U251 CNS is 76.6% (inactive); in the assay with PC-3 prostate, 45% (inactive); with SK-MEL-5 melanoma, 70.1% (inactive); in the assay on UACC-62 melanoma, 46.7% (inactive); with LOX IMVI melanoma it was 70.3% (inactive); in the assay on SK-MEL-28 melanoma it was 81.9% (inactive).

Consider `CCCCN(CCCC)CCC(O)c1cc2ccc(C(F)(F)F)cc2c2cc(C(F)(F)F)ccc12` (configuration not stated), for which the growth with DU-145 prostate is 55.3% (inactive); in the assay with K-562 leukemia, 5.28% (active); in the assay with MALME-3M melanoma, 47.8% (inactive); in the assay on MDA-MB-231 breast it was 33.2% (inactive); in the assay on RXF 393 renal it was 7.74% (active); in the assay on SF-268 CNS, 63.3% (inactive). Besides, the growth in the assay on SF-539 CNS is 48.7% (inactive); with UACC-257 melanoma it was 41.6% (inactive); in the assay with HCT-15 colon, 27.3% (inactive); with HT29 colon it was 8.42% (active); with SNB-75 CNS it was 60.9% (inactive); in the assay on U251 CNS, 45.2% (inactive). Also, the growth is 35.6% (inactive) with PC-3 prostate; 38.9% (inactive) with SK-MEL-5 melanoma; 40.8% (inactive) in the assay on UACC-62 melanoma; -58.4% (active) in the assay on LOX IMVI melanoma; 77.2% (inactive) with SK-MEL-28 melanoma.

As to `CCOC(=O)c1ccc(N(CCC(=O)O)C(C)=O)cc1`, the growth in the assay on DU-145 prostate was 122% (inactive); with K-562 leukemia it was 103% (inactive); in the assay with MALME-3M melanoma it was 99.8% (inactive); in the assay on MDA-MB-231 breast it was 110% (inactive); in the assay on RXF 393 renal, 106% (inactive); with SF-268 CNS, 119% (inactive). The growth with SF-539 CNS was 107% (inactive); with UACC-257 melanoma, 98.2% (inactive); with M14 melanoma, 105% (inactive); in the assay with HCT-15 colon, 103% (inactive); with HT29 colon, 97.4% (inactive); in the assay on SNB-75 CNS, 94.7% (inactive). For the same compound, the growth with U251 CNS was 102% (inactive); in the assay on PC-3 prostate, 90% (inactive); in the assay with SK-MEL-5 melanoma it was 102% (inactive); with UACC-62 melanoma, 99.4% (inactive); in the assay on LOX IMVI melanoma, 105% (inactive); with SK-MEL-28 melanoma it was 103% (inactive).

As for `O=C(/C=C/c1ccccc1)n1c(-c2ccccc2)nc2ccccc21`, the growth in the assay with DU-145 prostate is 113% (inactive); in the assay on K-562 leukemia it was 103% (inactive); in the assay on MALME-3M melanoma, 112% (inactive); with MDA-MB-231 breast, 117% (inactive); in the assay with RXF 393 renal, 102% (inactive); with SF-268 CNS, 110% (inactive). Besides, the growth in the assay with SF-539 CNS is 95.3% (inactive); in the assay with UACC-257 melanoma it was 92.4% (inactive); in the assay on M14 melanoma, 104% (inactive); with HCT-15 colon it was 98.2% (inactive); in the assay with HT29 colon, 110% (inactive); in the assay on SNB-75 CNS, 85.6% (inactive). For the same compound, the growth in the assay on U251 CNS is 96.2% (inactive); with PC-3 prostate it was 95.6% (inactive); in the assay with SK-MEL-5 melanoma it was 97.4% (inactive); with UACC-62 melanoma, 103% (inactive); in the assay on LOX IMVI melanoma it was 100% (inactive); in the assay on SK-MEL-28 melanoma, 108% (inactive).
